According to PubChem BioAssay (NCATS):
Inconclusive results are not listed. Active and inactive are the calls of the source. Calls follow the shape of the dose curve; as a rule, active = well fitted cell-killing curve with a large enough effect; inconclusive = small, poorly fitted or top-dose-only effect, or effect the other way; inactive = flat fitted curve, though single readings scatter.

Legend:
Assay in all cases: Primary qHTS to identify gynecologic anti-cancer compounds using libraries of approved drugs and bioactive compounds (AID 1345084); also: nearly all actives have a fitted effect of over 55% in size
[1] = system: C33A; conditions: Gynecologic cancer cell panel viability, ATPlite luminescence, 48 h; series mostly up to 57.5 µM
How it was run: (§1)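 48 h compound exposure at 37 C, 5% CO2; five-point qHTS. ATPlite luminescence readout of cell ATP.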

[2] = system: CAOV3; conditions: Gynecologic cancer cell panel viability, ATPlite luminescence, 48 h; series mostly up to 57.5 µM
How it was run: as §1

[3] = system: CASKI; conditions: Gynecologic cancer cell panel viability, ATPlite luminescence, 48 h; series mostly up to 57.5 µM
How it was run: as §1

[4] = system: Es-2; conditions: Gynecologic cancer cell panel viability, ATPlite luminescence, 48 h; series mostly up to 57.5 µM
How it was run: as §1

[5] = system: HeLa; conditions: Gynecologic cancer cell panel viability, ATPlite luminescence, 48 h; series mostly up to 57.5 µM
How it was run: as §1

[6] = system: Hek293T; conditions: Gynecologic cancer cell panel viability, ATPlite luminescence, 48 h, control line for the selectivity index; series mostly up to 57.5 µM
How it was run: as §1
% is scaled to controls: 0 for no effect and ±100 for the full control effect.

COCCOc1ccc(N2CCN(CCn3ncc4c3nc(N)n3nc(-c5ccco5)nc43)CC2)cc1
inactive: Potency [1] | Potency [2] | Potency [3] | Potency [4] | Potency [5] | Potency [6]

CC(=O)C=C=C1C(C)(C)CC(O[C@@H]2O[C@H](CO)[C@@H](O)[C@H](O)[C@H]2O)CC1(C)O (stereo not given in full)
inactive: Potency [1] | Potency [2] | Potency [3] | Potency [4] | Potency [5] | Potency [6]

OC[C@H]1O[C@@H](OC(CCCCc2ccc(O)cc2)CCc2ccc(O)cc2)[C@H](O)[C@@H](O)[C@@H]1O (stereo not given in full)
inactive: Potency [1] | Potency [2] | Potency [3] | Potency [4] | Potency [5] | Potency [6]

COc1cc(C)c(C(=O)O[C@H]2[C@@H](OC(C)=O)[C@H](n3ccc(=O)[nH]c3=O)O[C@@H]2CO)c(OC)c1
inactive: Potency [1] | Potency [2] | Potency [3] | Potency [4] | Potency [5] | Potency [6]

COC1/C=C/C(C)(O)C(SCC(N)C(=O)O)CC(=O)OC(C)C(C)CC/C=C/1C (stereo not given)
inactive: Potency [1] | Potency [2] | Potency [3] | Potency [4] | Potency [5] | Potency [6]

C[C@@H]1C(=O)O[C@H]2[C@@H](O)C34[C@H]5C[C@@H](C(C)(C)C)C36[C@@H](OC(=O)[C@@H]6O)O[C@@]4(C(=O)O5)[C@@]12O (stereo not given in full)
inactive: Potency [1] | Potency [2] | Potency [3] | Potency [4] | Potency [5] | Potency [6]

CC1(O)CCCC2(C)C1CCC13CC(CO)C(CCC12)C3 (stereo not given)
inactive: Potency [1] | Potency [2] | Potency [3] | Potency [4] | Potency [5] | Potency [6]

OC[C@H]1O[C@@H](OCCc2ccccc2)[C@H](O[C@@H]2OC[C@](O)(CO)[C@H]2O)[C@@H](O)[C@@H]1O
inactive: Potency [1] | Potency [2] | Potency [3] | Potency [4] | Potency [5] | Potency [6]

CC(C)CC1NC(=O)C2CC3(O)c4ccccc4NC3N2C1=O (stereo not given)
inactive: Potency [1] | Potency [2] | Potency [3] | Potency [4] | Potency [5] | Potency [6]

O=C(c1ccc2nccnc2c1)N1CCCCC1
inactive: Potency [1] | Potency [2] | Potency [3] | Potency [4] | Potency [5] | Potency [6]

C/C=C1\[C@H](O[C@@H]2O[C@H](CO)[C@@H](O)[C@H](O)[C@H]2O)OC=C(C(=O)OC)[C@H]1CC(=O)OC[C@H]1O[C@@H](OCCc2ccc(O)cc2)[C@H](O)[C@@H](O)[C@@H]1O
inactive: Potency [1] | Potency [2] | Potency [3] | Potency [4] | Potency [5] | Potency [6]

CCc1ccc(Cc2ccc3c(c2)[C@]2(OC3)O[C@H](CO)[C@@H](O)[C@H](O)[C@H]2O)cc1
inactive: Potency [1] | Potency [2] | Potency [3] | Potency [4] | Potency [5] | Potency [6]

COc1c(C)c(OCC(O)C(C)(C)O)cc2c1COC2=O (stereo not given)
inactive: Potency [1] | Potency [2] | Potency [3] | Potency [4] | Potency [5] | Potency [6]

CC(=O)O[C@@H]1c2c(C)coc2C(=O)[C@@]23O[C@@H]2CC[C@H](C)[C@@]13C
inactive: Potency [1] | Potency [2] | Potency [3] | Potency [4] | Potency [5] | Potency [6]

C[C@@H]1CN(Cc2ncccn2)C[C@H]1c1nc2c(cnn2C2CCOCC2)c(=O)[nH]1
inactive: Potency [1] | Potency [2] | Potency [3] | Potency [4] | Potency [5] | Potency [6]

C[C@@H]([C@@H](O)c1ccc(O)cc1)N1CCC(O)(c2ccccc2)CC1
inactive: Potency [1] | Potency [2] | Potency [3] | Potency [4] | Potency [5] | Potency [6]

O=C(O)c1ccc(CN2CCC(CN[C@@H]3C[C@H]3c3ccccc3)CC2)cc1
inactive: Potency [1] | Potency [2] | Potency [3] | Potency [4] | Potency [5] | Potency [6]

CC1(C)CC[C@]2(C(=O)O)CC[C@]3(C)C(=CCC4[C@@]5(C)C[C@@H](O)[C@H](O)C(C)(C)C5CC[C@]43C)C2C1 (stereo not given in full)
inactive: Potency [1] | Potency [2] | Potency [3] | Potency [4] | Potency [5] | Potency [6]

C=C(C(=O)O)C1CCC2(C)CCC(O)C(C)(O)C2C1 (stereo not given)
inactive: Potency [1] | Potency [2] | Potency [3] | Potency [4] | Potency [5] | Potency [6]

O=C(/C=C/c1ccc(O)cc1)N[C@@H](Cc1ccc(O)cc1)C(=O)O
inactive: Potency [1] | Potency [2] | Potency [3] | Potency [4] | Potency [5] | Potency [6]

C=C1C(=O)O[C@H]2[C@H]1CC/C(C)=C/CC[C@@]1(C)O[C@@H]21
inactive: Potency [1] | Potency [2] | Potency [3] | Potency [4] | Potency [5] | Potency [6]

CCCOC(c1cc2nccc(C(=O)O)c2[nH]1)c1ccccc1Cl (stereo not given)
inactive: Potency [1] | Potency [2] | Potency [3] | Potency [4] | Potency [5] | Potency [6]

CC(C)CC1NC(=O)C(C)NC(=O)C(CC(C)C)OC(=O)CCCNC1=O (stereo not given)
inactive: Potency [1] | Potency [2] | Potency [3] | Potency [4] | Potency [5] | Potency [6]

CC1=CC(=O)CC2C1(O)CCC(C)C21CC(c2ccoc2)OC1=O (stereo not given)
inactive: Potency [1] | Potency [2] | Potency [3] | Potency [4] | Potency [5] | Potency [6]

CC1(C(=O)O)CCCC2(C)C3CCC4CC3(CCC12)CC4=O (stereo not given)
inactive: Potency [1] | Potency [2] | Potency [3] | Potency [4] | Potency [5] | Potency [6]

OC1CCC(Nc2ncc3nc(Nc4c(F)cc(F)cc4F)n([C@H]4CCOC4)c3n2)CC1 (stereo not given in full)
inactive: Potency [1] | Potency [2] | Potency [3] | Potency [4] | Potency [5] | Potency [6]

CC1(C)CC2C(O)c3cocc3CC(C)(O)C2C1 (stereo not given)
inactive: Potency [1] | Potency [2] | Potency [3] | Potency [4] | Potency [5] | Potency [6]

C[C@@H]1CC[C@]2(C(=O)O[C@@H]3O[C@H](CO)[C@@H](O)[C@H](O)[C@H]3O)CC[C@]3(C)C(=CCC4[C@@]5(C)C[C@@H](O)[C@H](O)[C@@](C)(C(=O)O[C@H]6[C@H](O)C[C@@]7(C)C(CC[C@]8(C)C7CC=C7[C@H]9[C@](C(=O)O[C@@H]%10O[C@H](CO)[C@@H](O)[C@H](O)[C@H]%10O)(CC[C@@H](C)[C@@]9(C)O)CC[C@]78C)[C@@]6(CO)C(=O)O)C5CC[C@]43C)[C@@H]2[C@]1(C)O (stereo not given in full)
inactive: activity change, negative = cytotoxicity [1] 2.44% [at 6.55 µM] | activity change, negative = cytotoxicity [2] 6.22% [at 6.55 µM] | activity change, negative = cytotoxicity [3] 11.5% [at 6.55 µM] | activity change, negative = cytotoxicity [4] -0.958% [at 6.55 µM] | activity change, negative = cytotoxicity [5] -3.59% [at 6.55 µM] | activity change, negative = cytotoxicity [6] 2.04% [at 6.55 µM]

N[C@@]1(C(=O)O)CC[C@H]2[C@H](C(=O)O)[C@H]21
inactive: Potency [1] | Potency [2] | Potency [3] | Potency [4] | Potency [5] | Potency [6]

COc1nc2sc(C(=O)NC3CC3)c(N)c2c(C)c1Cl
inactive: Potency [1] | Potency [2] | Potency [3] | Potency [4] | Potency [5] | Potency [6]

CC(C)c1cc2c(c(O)c1O)[C@@]13CCCC(C)(C)[C@@H]1[C@H](OC3=O)C2=O
inactive: Potency [1] | Potency [2] | Potency [3] | Potency [4] | Potency [5] | Potency [6]

C/C(=C/CO)CC[C@@H]1[C@@](C)(O)CCC2C(C)(C)CCC[C@]21C (stereo not given in full)
inactive: Potency [1] | Potency [2] | Potency [3] | Potency [4] | Potency [5] | Potency [6]

CC(C)(C)OC(=O)N1CCC(OCc2nc(-c3ccncc3)no2)CC1
inactive: Potency [1] | Potency [2] | Potency [3] | Potency [4] | Potency [5] | Potency [6]

CCc1c(-c2ccccc2)c(-c2ccccc2)nn1-c1ccccc1-c1cccc(OCC(=O)O)c1
inactive: Potency [1] | Potency [2] | Potency [3] | Potency [4] | Potency [5] | Potency [6]

CC1=C(C(=O)O)/C(=C\CO[C@@H]2O[C@H](CO)[C@@H](O)[C@H](O)[C@H]2O)C(OC(=O)/C=C/c2ccc(O)cc2)C1 (stereo not given in full)
inactive: Potency [1] | Potency [2] | Potency [3] | Potency [4] | Potency [5] | Potency [6]

C[C@H]1C(=O)N2c3ccccc3[C@@]3(O)C[C@@H]4C(=O)N[C@](C)(c5nc6ccccc6c(=O)n54)N1[C@@H]23
inactive: Potency [1] | Potency [2] | Potency [3] | Potency [4] | Potency [5] | Potency [6]

Cc1nc2ccc(Oc3ccc(F)cc3)cc2c(=O)n1C[C@H]1CCCN(C(C)C)C1
inactive: Potency [1] | Potency [2] | Potency [3] | Potency [4] | Potency [5] | Potency [6]

C=C(C)C1CCC(C)C12CC(O)C1(C)OC1C2OC(=O)C(N)CCC(=O)O (stereo not given)
inactive: Potency [1] | Potency [2] | Potency [3] | Potency [4] | Potency [5] | Potency [6]

CS(=O)(=O)NCC1CCC(Nc2nc3c(s2)CCSc2ccccc2-3)CC1 (stereo not given)
inactive: Potency [1] | Potency [2] | Potency [3] | Potency [4] | Potency [5] | Potency [6]

CC/C=C\[C@H](O)[C@H](O)C1=C(C)C(=O)[C@]2(O1)C(=O)N[C@@](OC)(C(=O)c1ccccc1)[C@@H]2O
inactive: Potency [1] | Potency [2] | Potency [3] | Potency [4] | Potency [5] | Potency [6]
